Source: PubChem BioAssay
TRb-SRC2 inh: TRbeta-SRC2 interaction inhibition; hit rate 0.065% among 280,000; TRbeta-SRC2 peptide binding, fluorescence polarization; receptor liganded with 1 µM T3; Potency, µM (titrated, usually from 106 µM), inactives show at the top dose activity change, negative = inhibition, most hits filed as inhibitors;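 note: plate controls were bound peptide for no effect and peptide without receptor for full effect; nearly all actives have a fitted effect of over 50% in size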
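Human TRb ligand-binding domain (0.6 uM) is mixed with 20 nM Texas Red SRC2 peptide and 1 uM T3; after compound addition and 5 hr at ambient temperature, polarization is measured and normalized to unbound and bound controls.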
Tau fluor counter: counter-screen for tau fibril formation inhibitors; tau K18 P301L Alexa594 fluorescence, heparin fibrillization; Potency, µM (highest dose often 57.7 µM), without a hit: top-dose activity change, negative = decrease; hit rate 0.93% among 280,000; AID 1463; note: nearly all actives have a fitted effect of over 55% in size
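Human tau K18 P301L (15 uM unlabeled, 0.24 uM Alexa 594-labeled) in 100 mM sodium acetate pH 7 with 20 uM heparin, 6 hr at 37 C. ThT 30 uM added, 1 hr ambient; Alexa 594 FP and total fluorescence read at 555/632 nm.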
TR SRC2 fluor cs: alters Texas Red total fluorescence, flagging assay interference; TRb/SRC2 Texas Red total fluorescence interference; Potency, µM (titrated, usually from 106 µM), for inactives: top-dose fluorescence change, negative = quenching; hit rate 0.29% among 280,000; AID 1479; active = well fitted curve in either direction with a large enough effect; inconclusive = small, poorly fitted or top-dose-only effect
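Flags fluorescent or light-absorbing compounds by total fluorescence, S + 2P, at 555 nm excitation and 632 nm emission. Mixture: 20 nM Texas Red SRC2 peptide, 0.6 uM human TRb LBD, 1 uM T3, 5% DMSO; compound exposure 5 h at ambient temperature.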
Tau FP inhib: inhibitors of human tau fibril formation | P10636 | K18 P301L tau heparin fibrillization, Alexa594 FP, 6 h | Potency, µM (top dose mostly 57.7 µM), for inactives: at the top dose activity, negative = inhibition, usual class: inhibitors | hit rate 0.39% among 280,000; note: nearly all actives have a fitted effect of over 55% in size
Target sequence (P10636 561-689 P618L limits assumed): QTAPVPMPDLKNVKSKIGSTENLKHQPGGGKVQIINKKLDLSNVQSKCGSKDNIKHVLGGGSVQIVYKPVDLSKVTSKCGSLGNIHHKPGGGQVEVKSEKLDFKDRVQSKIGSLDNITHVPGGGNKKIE
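Compound effects on tau fibrillization are measured by Alexa 594 fluorescence polarization (ex 555, em 632 nm). K18 P301L tau is used at 15 uM with 0.24 uM labeled tracer, and 20 uM heparin induces aggregation over 6 hr at 37 C.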
Tau ThT inhib: tau fibrillization inhibition (ThT binding); P10636; Potency, µM (series often up to 57.4 µM), inactives show top-dose activity, negative = inhibition, usual class: inhibitors; AID 1460; recombinant tau K18 P301L, heparin-induced fibrillization, ThT fluorescence; hit rate 2.1% among 270,000; note: nearly all actives have a fitted effect of over 55% in size
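Using a mix of unlabeled (15 uM) and Alexa 594-labeled (0.24 uM) tau K18 P301L, heparin-triggered fibrillization over 6 hr at 37 C was scored by ThT fluorescence.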
RGS12 GoLoco inh: inhibitors of human Gai1-RGS12 GoLoco interaction (red fluorophore) | P63096 | Potency, µM (highest dose often 61.6 µM), inactives show at the top dose activity, negative = inhibition, most hits filed as inhibitors | hit rate 0.44% among 230,000 | Gai1:RGS12 GoLoco peptide FP, rhodamine, 10 min; active = well fitted inhibition curve with a large enough effect, not every such curve was filed as active; inactive = no such curve, though single readings can be large or run the other way; note: nearly all actives have a fitted effect of over 30% in size
Target sequence (P63096 whole entry, looked up): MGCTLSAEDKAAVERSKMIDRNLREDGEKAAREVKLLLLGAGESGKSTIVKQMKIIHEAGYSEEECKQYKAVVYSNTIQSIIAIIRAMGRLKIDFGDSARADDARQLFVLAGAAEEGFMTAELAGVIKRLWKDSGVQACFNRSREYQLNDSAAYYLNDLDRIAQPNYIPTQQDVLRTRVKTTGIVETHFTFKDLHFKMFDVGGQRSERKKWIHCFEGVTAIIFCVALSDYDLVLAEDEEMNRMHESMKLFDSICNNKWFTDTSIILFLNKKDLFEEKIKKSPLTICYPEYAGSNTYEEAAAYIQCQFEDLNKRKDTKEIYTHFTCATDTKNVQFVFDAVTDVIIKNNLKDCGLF
Starred values were filed as active, the others as inactive; ? = inconclusive; . = no result given; ! = a repeat was not active; [ ] = remark or other dose. Sampled rows, rich in hits. Any-hit rate of the full collection: about 3.2%. Unless noted, calls come from the whole dose curve; as a rule, active = well fitted curve in the direction sought with a large enough effect; inconclusive = small, poorly fitted or top-dose-only effect, or another doubt; inactive = no such curve, though single readings can be large; an effect the other way counts as inactive or inconclusive. Unless noted, % is set by controls: 0 for no effect and ±100 for the full control effect; potency is the fitted concentration of half-maximal effect.

SMILES | TRb-SRC2 inh | Tau fluor counter | TR SRC2 fluor cs | Tau FP inhib | Tau ThT inhib | RGS12 GoLoco inh
O=[N+]([O-])c1ccc(/C=N\N2CCN(c3ccc(Cl)cc3)CC2)cc1 | -1.1% | -16.1% | -4.4% | 2.9% | 2.24µM* | -0.4%
CN(C)c1ccc(C(CNC(=O)c2ccccc2)c2c[nH]c3ccccc23)cc1 (stereo not drawn) | 0.0% | 14.1µM*[quencher] | -3.3% | ? | ? | 1.0%
Fc1ccc(-c2csc(=Nc3cccc(C(F)(F)F)c3)n2Cc2ccc3c(c2)OCO3)cc1 | -1.8% | -20.0% | -0.4% | -0.5% | 0.8% | .
COc1cc(C2N=C(N)Nc3nc4ccccc4n32)ccc1OCCC(C)C (stereo not drawn) | -7.7% | -22.5% | -23.9% | 1.2% | -9.9% | .
Cc1cc2cc(C=C(C#N)C#N)c(Cl)nc2cc1C | 6.2% | -13.3% | -6.8% | ? | 3.16µM* | -30.4%
OCCNCCCOc1cccc(Cl)c1Cl | -5.7% | -12.1% | -1.5% | 4.5% | -7.1% | 5.2%
CNC(=S)Nc1ccc(-c2nc3ccc(C)cc3s2)cc1 | 0.4% | ? | -0.8% | ? | 15.2% | -3.0%
CC[n+]1ccc(C[n+]2ccccc2)c2ccccc21 | 1.5% | -14.4% | -1.5% | ? | ? | 17.8µM*
CSc1nsc2nc(=O)c(/C=C3\C(C)=Nc4ccccc43)c(N)n12 | 5.2% | -26.9% | -5.6% | -2.6% | ? | 43.0%
CNC[C@H](O)c1ccc(O)c(O)c1 | 1.4% | ? | 0.7% | 12.6µM*! | 14.1µM*! | 11.4%
Cc1cccc(S(=O)(=O)c2c(N)n(/N=C/c3ccco3)c3nc4ccccc4nc23)c1 | ? | ? | -6.2% | -1.0% | ? | 204.4%
Nc1cc(Cl)nc(C(=O)O)c1Cl | -4.3%[201 µM] | . | -2.4%[201 µM] | . | . | .
COc1ccc(Nc2nc3ccccc3nc2-n2nc(C)cc2C)cc1 | -8.4% | ? | 1.5% | 10.0% | -8.4% | 5.3%
CCC(=C(c1ccc(OC)cc1)c1ccc(OC)cc1)c1cn(CC(O)CN(CCO)CCO)c2ccccc12 (stereo not drawn) | -0.2% | 12.6µM*[quencher] | -1.0% | 0.6% | ? | -0.2%
O=C(c1ccccc1)c1coc2c1C(=O)c1ccccc1C2=O | 4.2% | ? | -1.5% | -12.3% | 12.6µM* | 1.4%
Cc1c(-c2cccc(NC(=O)c3ccc(F)c(F)c3)c2)nc2ncccn12 | -3.2% | -10.1% | -4.5% | -8.5% | ? | .
Cc1c(C(=O)Nc2ccc(C(C)C)cc2)sc2nc3n(c(=O)c12)CCC3 | -4.7% | -12.3% | ? | -8.7% | -7.8% | .
Nc1c(C(=O)NC2CC2)sc2nc3c(c(-c4ccco4)c12)CC/C3=C/c1ccco1 | -2.0% | ? | 2.3% | ? | 8.91µM* | 53.2%
Cc1cc(/C=N/n2c(COc3ccccc3)nc3ccccc3c2=O)c(O)c([N+](=O)[O-])c1 | 8.9% | ? | -7.0% | 13.8% | 11.2µM* | 36.1%
Cc1[nH]nc2c1C(c1ccc(-c3ccccc3C#N)o1)C(C#N)=C(N)O2 (stereo not drawn) | 8.5% | -28.6% | -1.0% | -0.8% | 15.8µM* | .
CCOc1ccc(Br)cc1C1C(C(=O)OC)=C(C)NC2=C1C(=O)c1ccccc12 (stereo not drawn) | 5.8% | 7.94µM*[quencher] | -4.1% | 1.0% | 10µM* | .
CC(=O)Nc1ccc(Nc2ncc([N+](=O)[O-])c(Nc3ccc(NC(C)=O)cc3)n2)cc1 | -17.4% | -29.9% | -5.0% | -6.6% | 8.91µM* | 2.1%
CCN(Cc1cc(Cl)cc(C)c1O)Cc1c(O)ccc2ccccc12 | . | . | . | . | . | 0.9%[14.2 µM]
CS[C@@H]1SC[C@H]2C(=O)N(C)C(C(C)C)C(=O)OC[C@@H](NC(=O)c3cnc4ccccc4n3)C(=O)N[C@@H](C)C(=O)N(C)[C@H]1C(=O)N(C)C(C(C)C)C(=O)OC[C@@H](NC(=O)c1cnc3ccccc3n1)C(=O)N[C@@H](C)C(=O)N2C (stereo partly drawn) | 4.6% | . | 1.4% | . | . | .
Cn1cc(CN(C(=O)Nc2ccccc2)C2CCCCC2)c2ccccc21 | -4.0% | -19.7% | -0.9% | -2.9% | -17.2% | .
SMILES | TRb-SRC2 inh | Tau fluor counter | TR SRC2 fluor cs | Tau FP inhib | Tau ThT inhib | RGS12 GoLoco inh
COc1ccc(-c2nc3cnc(OC)nc3n(C3CC3)c2=O)cc1 | . | . | . | . | . | -4.3%
CC[C@@]1([N+](=O)[O-])C[C@H]2C=C[C@@H]1C2 | . | . | . | . | . | 6.7%[14.2 µM]
CCOc1cc(/C=C/c2ccc3cccc([N+](=O)[O-])c3n2)ccc1O | 2.6% | ? | -4.6% | 7.5% | 14.1µM* | 4.2%
CCCN1C(=O)C2(c3ccccc31)c1c(oc3ccccc3c1=O)C(=O)N2CCO (stereo not drawn) | -12.3%[53 µM] | -22.1% | 31.6µM*[quencher] | -12.1% | -17.6% | .
CCCCCNC(=O)c1ccc2c(=O)[nH]c3c(C(=O)NCC4CCCO4)sc(=S)n3c2c1 (stereo not drawn) | 7.8% | -28.5% | -21.2% | 10.2% | 14.1µM* | 1.6%
COc1ccc(-n2cc(-c3ccc4c(c3)OCO4)n(CC(=O)Nc3cccc(C)c3C)c2=O)c(OC)c1 | 5.6% | -23.5% | -2.2% | 8.7% | ? | .
COc1ccc(N2C(=O)CC(Sc3ccccc3C(=O)O)C2=O)c([N+](=O)[O-])c1 (stereo not drawn) | -0.2% | ? | -8.5% | -7.8% | 14.1µM* | -21.5%
O=C(Nc1cccc(F)c1)c1ccc2c(c1)N(Cc1ccccc1)C(=O)c1ccccc1S2(=O)=O | 5.2% | ? | -0.5% | 14.1µM* | 5.2% | .
O=C(NC1CCCCCC1)C1CCN(C(=O)N2CCOc3ccc(Cl)cc32)CC1 | 1.0% | ? | 4.2% | ? | 22.4µM* | .
CC(=O)c1cccc(NC(=O)COC(=O)c2ccc(S(C)(=O)=O)c([N+](=O)[O-])c2)c1 | -1.1% | ? | -5.6% | 3.1% | ? | 5.1%
CCc1cccc2cc3c(N)c(C(=O)Nc4ccc(S(=O)(=O)N5CCCC5)cc4)sc3nc12 | 1.7% | ? | 3.0% | ? | 5.62µM* | 27.2%
CCc1ccc(NC(=O)Cn2c(=O)c3cccn3c3ccccc32)cc1 | 2.6% | ? | ? | 20µM* | 11.9% | .
COc1ccc(C2/C=C\[C@H](O[Si](C)(C)C(C)(C)C)[C@H](C(C)C)CC(=O)N2Cc2ccccc2)cc1 (stereo partly drawn) | -0.3% | -5.2% | ? | 3.5% | -10.4% | -21.3%
Cc1cc(N2CCC(C)CC2)nc2ccc(NC(=O)Cc3c(F)cccc3Cl)cc12 | 1.8% | ? | -4.6% | 4.5% | ? | .
CN1CCN(c2ccncc2S(=O)(=O)N2CCN(C)CC2)CC1 | . | . | . | . | . | 3.6%[14.2 µM]
Cc1ccc(C)c(N(C)S(=O)(=O)c2ccc3[nH]cc(C(=O)NCCN4CCOCC4)c(=O)c3c2)c1 | -6.3% | -18.9% | -0.4% | -8.2% | 2.1% | 3.0%
CCN1C(C)=C(C(=O)OC)C(c2ccccc2)N2C(=O)[C@@]3(C(=O)OC)O[C@@]12C1C(=O)N(c2ccccc2)C(=O)C13 (stereo partly drawn) | -0.3%[11.2 µM] | -24.4%[11.6 µM] | -2.5%[11.2 µM] | 0.5%[11.6 µM] | ? | .
Cc1oc(-c2ccc(C(=O)NCc3ccccc3Cl)cc2)nc1CN1CCc2ccccc21 | 0.7% | ? | -13.9% | ? | ? | .
